Experimental findings from PubChem BioAssay are described below.

For some assays here: Entries with a potency or affinity are not part of this list. Activity calls are given as the source filed them. Unless noted, how the calls were made is not given here.

In one assay the test system is Ras-related protein Rab-7a (dog), GTP binding. The experiment in a line: Rab7 GTP binding inhibitors, potency, dose response, biochemical, wildtype, multiplex bead flow cytometry (AID 1336). To be noted: bead-based flow cytometry, fluorescent GTP binding to Rab7; series mostly up to 100 µM.
On to `CCOc1cc(/C=N/NC(=O)CSc2cccc3cccnc23)ccc1O`, for which the molecule was classed as inactive.
The same measure, in the same setting: in the case of `CCCCNc1nc(=S)[nH]c2cc(OC)c(OC)cc12` it was “inactive”.
Same read-out and setting: in the case of `CSc1nc2ccc(NC(=O)C3CC(=O)N(Cc4ccco4)C3)cc2s1` (stereo not given) it was “inactive”; in that of `CN1CCN(c2ccccc2NC(=O)c2ccc(-c3cccc([N+](=O)[O-])c3)o2)CC1`, “inactive”.
Still for that read-out and setting: the result for `COc1ccc(CNc2nc3c(c(=O)n(Cc4ccc(Cl)cc4)c(=O)n3C)n2C)cc1` reads “inactive”.
Take `Cc1ccc(-c2noc(CN3C(C)CCCC3C)n2)cc1` (stereo not given): the molecule was called inactive.
Still for that read-out and setting: the result for `O=C(COc1ccccc1/C=C\c1[nH]c(=O)[nH]c(=O)c1[N+](=O)[O-])Nc1ccccc1` reads “inactive”; that for `Oc1ccc(C2=Nn3c(nnc3-c3ccco3)SC2)cc1O`, “inactive”; that for `Cc1ccc(OCc2ccc(C(=O)O)o2)cc1C`, “inactive”.
In the case of `C=CCn1c(-c2csc(-c3ccc(Cl)cc3)n2)n[nH]c1=S`, the outcome was inactive.
Still for that read-out and setting: in the case of `O=C(O)COc1ccccc1/C=N/Nc1ccc(S(=O)(=O)Nc2ccc(Cl)cc2)cc1[N+](=O)[O-]` it was “inactive”; in that of `O=C1c2ccccc2C(=O)N1CCCCN(C(=O)c1cc2ccccc2oc1=O)c1ccc(Cl)cc1`, “inactive”.
Take `Cn1c(SCC(=O)Nc2cc(C(C)(C)C)nn2-c2ccccc2)nc2ccccc21`: the outcome was inactive.
Still for that read-out and setting: the result for `CCCCCCNc1cc2n(c(=O)n1)CCc1cc(OC)c(OC)cc1-2` reads “inactive”.
On the same count and under the same terms, in the case of `Nc1c([N+](=O)[O-])cc(-c2cnc[nH]2)cc1[N+](=O)[O-]` it was “inactive”.
On the same count and under the same terms, the result for `CC(=O)Oc1cccc(C#CC(=O)c2ccc([N+](=O)[O-])cc2)c1` reads “inactive”; that for `CCc1nnc(NC(=O)CCC(=O)N2CCN(c3ccccn3)CC2)s1`, “inactive”; that for `CC(=O)OC(C(=O)NC1CCCCC1)c1ccc(Cl)cc1` (stereo not given), “inactive”.
For the molecule `CCN1C(=O)/C(=C/C=C2/Sc3ccc4ccccc4c3N2CCO)SC1=S`, the call was inactive.
The same measure, in the same setting: in the case of `CCN1CCN(c2nc3c(c(=O)n(C)c(=O)n3C)n2Cc2cccc3ccccc23)CC1` it was “inactive”; in that of `O=C(O)c1cc2ccccc2nc1OCCc1ccccc1`, “inactive”.
As to `C=CCc1ccccc1OCc1cccc(C(=O)O)c1`, the call was inactive.
`O=[N+]([O-])c1ccc(/C=C/C2=NN(c3ccccc3)C(c3ccco3)C2)cc1` (stereo not given): the outcome was inactive.
Same read-out and setting: in the case of `N=c1oc2ccc3ccccc3c2cc1-c1nc(-c2ccccc2)cs1` it was “inactive”; in that of `N#CC(C#N)=C(Nc1ccc(F)cc1)SCc1cccc(Br)c1`, “inactive”.
Same read-out and setting: in the case of `N#C/C(=C\c1ccc(-c2ccc(C(=O)O)cc2)o1)c1nc2ccccc2[nH]1` it was “inactive”.
Same read-out and setting: in the case of `CCN(CC)S(=O)(=O)c1ccc2c(c1)c(=O)c(C(=O)N1CCc3ccccc3C1)cn2C` it was “inactive”.
As for `CCOC(=O)C1=NN(c2ccc(C)cc2)CC1C(=O)OC` (stereo not given), the molecule was called inactive.
On the same count and under the same terms, the result for `O=C(NC1CCCCC1)C(c1ccco1)N(Cc1ccco1)C(=O)c1ccco1` (stereo not given) reads “inactive”.
Regarding `C=C(C)COc1ccc(-c2n[nH]c(C)c2-c2ccc(Br)cc2)c(O)c1`, the molecule was classed as inactive.
On the same count and under the same terms, in the case of `O=S(=O)(Cc1ccccc1)c1ccccc1-c1nnc(-c2ccccc2)o1` it was “inactive”; in that of `CCOC(=O)Cn1nnnc1CN(Cc1cccs1)Cc1cc2cc(C)ccc2[nH]c1=O`, “inactive”; in that of `CC(=O)Nc1ccc(NC(=O)CCn2nnc3ccccc32)cc1`, “inactive”.
Still for that read-out and setting: the result for `COc1ccc(CNc2nc3ccccc3n2Cc2ccc(C)cc2)cc1OC` reads “inactive”; that for `O=C(O)c1ccccc1C(=O)OCc1ccc(F)cc1F`, “inactive”.
The same measure, in the same setting: the result for `COc1ccc2oc(COc3ccccc3)c(C(=O)O)c2c1` reads “inactive”.
For `CCOc1ccc(-n2c(-c3ccco3)n[nH]c2=S)cc1`, the call was inactive.
On the same count and under the same terms, the result for `OC(c1ccc(OCc2ccccc2)cc1)c1nnc(-c2ccccc2)o1` (stereo not given) reads “inactive”.
As to `COc1ccc(-c2c3c(nc4sc5c(=O)[nH]c(C)nc5c24)CCC3)cc1`, the call was inactive.
In the case of `O=C(COc1ccccc1-c1ccccc1)N/N=C/c1ccncc1`, the molecule was classed as inactive.

In a further assay the target is Ras-related C3 botulinum toxin substrate 1 (Homo sapiens) (UniProt P63000). The experiment in a line: wildtype Rac1 GTP binding inhibitors, dose response, biochemical, multiplex bead flow cytometry (AID 1340;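 active means dose curve with midpoint inside tested range, moderate steepness, plateau gap beyond fit error, low compound glow and bead-link interference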). To be noted: GST-Rac1 beads, Bodipy-FL-GTP binding; at 100 µM (top of the series) unless noted. Background: A flow cytometer gives signals particle by particle.
Molecule `CCOc1cc(/C=N/NC(=O)CSc2cccc3cccnc23)ccc1O` returned a GTP binding signal, raw median fluorescence (lower = inhibition) (MCF (arbitrary fluorescence units)) of 188.
On the same count and under the same terms, in the case of `CCCCNc1nc(=S)[nH]c2cc(OC)c(OC)cc12` it was 110.
Still for that read-out and setting: the result for `CSc1nc2ccc(NC(=O)C3CC(=O)N(Cc4ccco4)C3)cc2s1` (stereo not given) reads 195; that for `CN1CCN(c2ccccc2NC(=O)c2ccc(-c3cccc([N+](=O)[O-])c3)o2)CC1`, 308; that for `COc1ccc(CNc2nc3c(c(=O)n(Cc4ccc(Cl)cc4)c(=O)n3C)n2C)cc1`, 228.
The same measure, in the same setting: in the case of `Cc1ccc(-c2noc(CN3C(C)CCCC3C)n2)cc1` (stereo not given) it was 216; in that of `O=C(COc1ccccc1/C=C\c1[nH]c(=O)[nH]c(=O)c1[N+](=O)[O-])Nc1ccccc1`, 191; in that of `Oc1ccc(C2=Nn3c(nnc3-c3ccco3)SC2)cc1O`, 0.
`Cc1ccc(OCc2ccc(C(=O)O)o2)cc1C` gave a GTP binding signal, raw median fluorescence (lower = inhibition) (MCF (arbitrary fluorescence units)) of 34.8.
Take `C=CCn1c(-c2csc(-c3ccc(Cl)cc3)n2)n[nH]c1=S`: the GTP binding signal, raw median fluorescence (lower = inhibition) (MCF (arbitrary fluorescence units)) was 262.
The same measure, in the same setting: in the case of `O=C(O)COc1ccccc1/C=N/Nc1ccc(S(=O)(=O)Nc2ccc(Cl)cc2)cc1[N+](=O)[O-]` it was 174; in that of `O=C1c2ccccc2C(=O)N1CCCCN(C(=O)c1cc2ccccc2oc1=O)c1ccc(Cl)cc1`, 210; in that of `Cn1c(SCC(=O)Nc2cc(C(C)(C)C)nn2-c2ccccc2)nc2ccccc21`, 0.
The same measure, in the same setting: in the case of `CCCCCCNc1cc2n(c(=O)n1)CCc1cc(OC)c(OC)cc1-2` it was 128; in that of `Nc1c([N+](=O)[O-])cc(-c2cnc[nH]2)cc1[N+](=O)[O-]`, 190; in that of `CC(=O)Oc1cccc(C#CC(=O)c2ccc([N+](=O)[O-])cc2)c1`, 95.5.
On the same count and under the same terms, in the case of `CCc1nnc(NC(=O)CCC(=O)N2CCN(c3ccccn3)CC2)s1` it was 190; in that of `CC(=O)OC(C(=O)NC1CCCCC1)c1ccc(Cl)cc1` (stereo not given), 240.
As to `CCN1C(=O)/C(=C/C=C2/Sc3ccc4ccccc4c3N2CCO)SC1=S`, the GTP binding signal, raw median fluorescence (lower = inhibition) (MCF (arbitrary fluorescence units)) worked out at 179.
Same read-out and setting: the result for `CCN1CCN(c2nc3c(c(=O)n(C)c(=O)n3C)n2Cc2cccc3ccccc23)CC1` reads 314; that for `O=C(O)c1cc2ccccc2nc1OCCc1ccccc1`, 50.3.
Same read-out and setting: the result for `C=CCc1ccccc1OCc1cccc(C(=O)O)c1` reads 56.1; that for `O=[N+]([O-])c1ccc(/C=C/C2=NN(c3ccccc3)C(c3ccco3)C2)cc1` (stereo not given), 258.
Same read-out and setting: the result for `N=c1oc2ccc3ccccc3c2cc1-c1nc(-c2ccccc2)cs1` reads 209; that for `N#CC(C#N)=C(Nc1ccc(F)cc1)SCc1cccc(Br)c1`, 181.
For the molecule `N#C/C(=C\c1ccc(-c2ccc(C(=O)O)cc2)o1)c1nc2ccccc2[nH]1`, the GTP binding signal, raw median fluorescence (lower = inhibition) (MCF (arbitrary fluorescence units)) worked out at 144.
Same read-out and setting: the result for `CCN(CC)S(=O)(=O)c1ccc2c(c1)c(=O)c(C(=O)N1CCc3ccccc3C1)cn2C` reads 225.
The same measure, in the same setting: in the case of `CCOC(=O)C1=NN(c2ccc(C)cc2)CC1C(=O)OC` (stereo not given) it was 244; in that of `O=C(NC1CCCCC1)C(c1ccco1)N(Cc1ccco1)C(=O)c1ccco1` (stereo not given), 176; in that of `C=C(C)COc1ccc(-c2n[nH]c(C)c2-c2ccc(Br)cc2)c(O)c1`, 265.
The same measure, in the same setting: in the case of `O=S(=O)(Cc1ccccc1)c1ccccc1-c1nnc(-c2ccccc2)o1` it was 188; in that of `CCOC(=O)Cn1nnnc1CN(Cc1cccs1)Cc1cc2cc(C)ccc2[nH]c1=O`, 187.
For the molecule `CC(=O)Nc1ccc(NC(=O)CCn2nnc3ccccc32)cc1`, the GTP binding signal, raw median fluorescence (lower = inhibition) (MCF (arbitrary fluorescence units)) stood at 251.
`COc1ccc(CNc2nc3ccccc3n2Cc2ccc(C)cc2)cc1OC` yielded a GTP binding signal, raw median fluorescence (lower = inhibition) (MCF (arbitrary fluorescence units)) of 343.
Same read-out and setting: the result for `O=C(O)c1ccccc1C(=O)OCc1ccc(F)cc1F` reads 72.5; that for `COc1ccc2oc(COc3ccccc3)c(C(=O)O)c2c1`, 29.6; that for `CCOc1ccc(-n2c(-c3ccco3)n[nH]c2=S)cc1`, 107.
Same read-out and setting: the result for `OC(c1ccc(OCc2ccccc2)cc1)c1nnc(-c2ccccc2)o1` (stereo not given) reads 173.
Same read-out and setting: in the case of `COc1ccc(-c2c3c(nc4sc5c(=O)[nH]c(C)nc5c24)CCC3)cc1` it was 153.
In the case of `O=C(COc1ccccc1-c1ccccc1)N/N=C/c1ccncc1`, the GTP binding signal, raw median fluorescence (lower = inhibition) (MCF (arbitrary fluorescence units)) was 247.
